High-throughput results: PubChem, National Center for Advancing Translational Sciences (NCATS)
Sampled rows, rich in hits. Any-hit rate of the full collection: about 19%.
IL1B secr inh = inflammasome signaling inhibition, IL-1 beta readout | THP-1 LPS/ATP IL-1B secretion, AlphaLISA, 16 h; hits give low values | activity change, % at 57.5 µM | 4.7% of 360,000 active | AID 743279; in the data active means activity change below about -50%; inconclusive means mostly about -30% to -49%
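THP-1 cells pretreated 1 hr with compounds (up to 57.5 uM final), then stimulated with LPS (250 ng/mL final) plus ATP (1.25 mM final); secreted IL-1B measured by AlphaLISA after 16 hr, decreased signal indicating inhibition.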
DT40 TDP1 CPT = DT40-hTDP1 cell growth loss with CPT; Potency, µM (top dose mostly 46.2 µM), actives largely listed as inhibitors; 12% of 420,000 active; AID 686979; chicken DT40 Tdp1-/-;hTDP1 cells + 20 nM CPT, ATP luminescence, 48 h; further: nearly all actives have a fitted effect of over 55% in size
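Cell growth measured by CellTiter-Glo luminescence after a minimum 48 h, 37 C compound exposure with 20 nM CPT in Tdp1-knockout DT40 cells stably expressing hTDP1, seeded 400/well; qHTS titration format.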
HT1080-NT tox = kills 2HG-producing HT-1080-NT fibrosarcoma cells. HT-1080-NT fibrosarcoma viability, CellTiter-Glo ATP luminescence, 48 h. Potency, µM (doses to about 46.1 µM), hits mostly cytotoxic. 1.6% of 360,000 active. AID 686970;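 further: NT is the 2HG producing partner of a matched IDH1 knockdown line; nearly all actives have a fitted effect of over 55% in size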
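Luminescent CellTiter-Glo readout after 48 hours of compound exposure at 37 degrees C defined viability of HT-1080-NT cells. Activity was normalized to DMSO wells and cell-free media wells; concentration-response curves were fitted and assigned curve classes.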
TDP1 cell noCPT = qHTS for Inhibitors of human tyrosyl-DNA phosphodiesterase 1 (TDP1): qHTS in cells in absence of CPT | 15% of 420,000 active | AID 686978, 2013 | DT40 Tdp1-/- hTDP1 cells, no CPT, ATP luminescence, 48 h | Potency, µM (highest dose often 46.2 µM), hits mostly inhibitors; further: nearly all actives have a fitted effect of over 55% in size
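A cellular qHTS used chicken DT40 cells lacking endogenous Tdp1 but carrying stably transfected human TDP1. Compounds were applied without camptothecin, and cell growth kinetics were judged by ATP-dependent luminescence after ≥48 hr.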
HT1080 IDH1KD tx = HT-1080 IDH1 knockdown cell toxicity (counter line) | HT-1080 IDH1 knockdown viability, ATP luminescence, 48 h | Potency, µM (highest dose often 46.1 µM), actives largely listed as cytotoxic | 2% of 360,000 active | AID 686971
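Knockdown cells (IDH1KD HT-1080) received compounds 2 h after plating at 750 cells/well and were kept 48 h at 37 °C in 5% FBS RPMI. A CellTiter-Glo luminescence read gave % activity for curve fitting.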
A number is an active result; i = inactive; ? = inconclusive; nt = not tested or not shown; [ ] = another dose, or the depositor's remark. Unless noted, the call rests on the fitted dose curve; in most records, active means well fitted curve in the direction sought with a large enough effect; inconclusive means small, poorly fitted or top-dose-only effect, or another doubt; inactive means no such curve, though single readings can be large; an effect the other way counts as inactive or inconclusive.

SMILES	IL1B secr inh	DT40 TDP1 CPT	HT1080-NT tox	TDP1 cell noCPT	HT1080 IDH1KD tx
CN(CCOc1ccc(Cl)cc1)C(=O)c1cc(-c2ccco2)nc2ccccc12	-81	?	i	?	i
Cc1cc2ccccc2n1CCNC(=O)C(C)C	i	i	i	i	i
COc1ccc(-c2c(-c3cc(OC)cc(OC)c3)n(C)c3ccc(-c4cnc(N)nc4)cc23)cc1	i	i	i	?	i
CCOc1ccc(N(C)C(=O)C2CCN(S(=O)(=O)c3c(C)noc3/C=C/c3ccc(C)cc3)CC2)cc1	nt	4.1µM	nt	5.8µM	nt
CCc1ccc(CNC(=O)c2cccc(-n3c(C)nc4cccnc43)c2)cc1	nt	13µM	nt	16µM	nt
COc1ccccc1N(C(=O)c1ccncc1)c1nc(-c2ccc([N+](=O)[O-])cc2)cs1	i	16µM	i	16µM	i
Cc1cccc2sc(NC(=O)C3c4ccccc4Oc4ccccc43)nc12	i	12µM	i[9.24 µM]	?	?
O=[N+]([O-])c1ccccc1S(=O)(=O)NCc1cccnc1	i	8.9µM	i	21µM	i
O=C(NCCS(=O)(=O)N1CCN(c2cccc(Cl)c2)CC1)c1ccc2c(c1)OCO2	i	?	i	?	i
COc1ccc(C(=O)c2ccc(C)cc2)c(OC)c1OC	i	23µM	?	18µM	18µM
CNC(=O)NC(=O)C(C)Oc1ccccc1F (configuration not stated)	i	i	i	i	i
Nc1ccc(Cc2ccc(N)c(O)c2)cc1O	i	23µM	i	?	i
COc1ccc(C2CC(C)(c3ccc(OC)cc3OC)Nc3ccccc3N2)c(OC)c1 (configuration not stated)	i	i	i	i	i
CCOC(=O)c1c(C)[nH]c(CCC(=O)NCc2ccccc2C)c1C	nt	?	nt	13µM	nt
COc1ccc(CNC(=O)c2cc(S(=O)(=O)N3CCCCC3)ccc2Cl)cc1OC	i	?	9.2µM	18.4µM	i
CCOC(=O)C[C@H]1c2ccc(C(F)(F)F)cc2S(=O)(=O)N1C(C)C	i	?	i	?	i
COc1ccc(CCn2c(=O)c3cccnc3n(CC(=O)Nc3c(C)cccc3C)c2=O)cc1OC	nt	i	nt	i	nt
CCOc1ccc(NC(=O)N2CCN3CCCCC3C2)cc1 (configuration not stated)	nt	i	nt	i	nt
CCOC(=O)N1CCN(c2c(NCc3ccc(F)cc3)c(=O)c2=O)CC1	i	4.1µM	5.2µM	3.3µM	5.2µM
COc1ccc(CCNC(=O)CSc2ncc(C(=O)Nc3ccccc3)c(=O)n2C)cc1	i	?	i	?	i
Cc1nn(-c2ccccc2)c2sc(C(=O)Nc3cccc(O)c3)cc12	nt	?	nt	23µM	nt
S=C(NCc1ccccc1)N1CCN(c2cccc(Cl)c2)CC1	-72	i	i	?	i
Cn1cc(CN2CCCC(C(=O)c3cc(F)ccc3F)C2)c2ccccc21 (configuration not stated)	-71	?	?	16µM	?
COc1ccc2ccccc2c1/C=N/N1C(=O)CSC1=S	i	i	i	i	i
COc1ccc(-c2csc3ncnc(N4CCN(Cc5ccccc5)CC4)c23)cc1	i	?	i	?	i
SMILES	IL1B secr inh	DT40 TDP1 CPT	HT1080-NT tox	TDP1 cell noCPT	HT1080 IDH1KD tx
O=C1/C(=C/c2ccc(C(=O)O)cc2)CCC/C1=C\c1ccc(C(=O)O)cc1	i	i	i	i	i
CN(C)Cc1ccccc1-c1ccc2ncnc(NCc3ccccc3)c2c1	nt	?	nt	i	nt
CC(=O)N1CCCc2cc(S(=O)(=O)N3CCN(c4ccccc4F)CC3)ccc21	nt	21µM	nt	21µM	nt
COc1ccccc1OCC(=O)Nc1cccc(-c2nnc(-c3ccco3)o2)c1	i	?	i	21µM	?
O=[N+]([O-])c1ccc(N/N=C/c2ccc[nH]2)cc1	-77	?	i	23µM	i
Cc1ccc(S(=O)(=O)/N=C(/c2ccccc2)N2CCOCC2)c(C)c1	i	i	i	i	i
COc1ccc(CCN2CC(C(=O)NCCc3cn[nH]c3)CCC2=O)cc1 (configuration not stated)	i	i	i	i	i
CC(C)=CCC/C(C)=C/CNC(=O)CC1C[C@H](C(=O)N2CCOCC2)[C@@]2(C)c3[nH]c4ccccc4c3CCN2C1=O (some centres not stated)	?	13µM	i	12µM	i
COc1cccc(/C(C)=N/NC(=O)c2ccc(N(C)C)cc2)c1	i	i	i	?	i
Clc1ccc(CNc2ccccc2NCc2ccc(Cl)nc2)cn1	i	16.4µM	i	?	i
Cn1c(=O)n(C)c2cc(NC(=O)COc3ccccc3)ccc21	i	?	i	?	i
COc1ccc(-c2ccc(SC)nn2)cc1	i	i	21µM	?	23µM
Nc1ncccc1OCc1ccc(Br)cc1	i	i	i	18µM	i
Cc1nnc(NC(=O)C23CC4CC(CC(C4)C2)C3)s1	i	i	i	i	i
COc1cc(C(=O)CCN2CCC(c3ccccc3)C2)cc(OC)c1OC (configuration not stated)	-105	4.6µM	i	5.8µM	i
C/C(=N\OCC(=O)NC12CC3CC(CC(C3)C1)C2)c1cc2ccccc2o1	-90.7	20.6µM	?	?	?
CC1CC2(C)C(=CC1=O)CCC1C2C(O)CC2(C)C1CCC2(O)C(=O)CO (configuration not stated)	?	i	i	?	i
Cn1c(=O)c(C(=O)CCl)c(N)n(Cc2ccccc2)c1=O	-95	4.1µM	i	4.6µM	i
COc1ccc(NC(=O)N[C@H]2CC[C@@H](CC(=O)NC3CCC3)O[C@@H]2CO)cc1	i	i	i	i	i
CC(OC(=O)[C@@H](NC(=O)c1ccco1)C(C)C)C(=O)Nc1ncc(Cl)cc1Cl (some centres not stated)	i	i	i	i	i
Cc1cccc(Cc2cnc(N3C(=N)SC(c4ccccc4)C3=O)s2)c1 (configuration not stated)	i	29.1µM	i	25.9µM	i
